CtBP-E1A inh: qHTS Assay for Inhibitors of the CtBP/E1A Interaction | AID 651724, 2012 | actives 0.49% (n = 340,000) | activity change, % (test concentration not listed) | CtBP / adenovirus E1A interaction (AlphaScreen) | AlphaScreen GST-E1A/His-CtBP binding, 1536-well; stronger effect = lower value
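AlphaScreen with 125 nM GST-E1A and 125 nM His-CtBP (5X stocks) in Tris pH 8.0, 300 mM NaCl, BSA, Tween 20, TCEP. Compounds preincubated 2 h at 37 deg C, then glutathione donor/nickel acceptor beads added for 1 h at 37 deg C in dark.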
Six1-Eya2 blk: qHTS Assay for Inhibitors of the Six1/Eya2 Interaction | AlphaScreen GST-Six1/His-Eya2 binding, biochemical; stronger effect = lower value | activity change, % (concentration not given with the values) | AID 651725, 2012 | actives 0.56% (n = 360,000) | Homeobox protein SIX1 (Homo sapiens) + Protein phosphatase EYA2 (Homo sapiens), …
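Six1/Eya2 binding was read as AlphaScreen signal after compounds were pinned into GST-Six1 plus His-tagged Eya2 (5X stock 250/500 nM) in pH 8.0 Tris/NaCl/TCEP buffer, beads added, then incubated 1 h, 37 C, dark.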
PI4K2A inh: qHTS for small molecular inhibitors of PI4K2A; purified PI4K2A, ADP-Glo luminescence, 1 h; stronger effect = lower value; Phosphatidylinositol 4-kinase type 2-alpha (Homo sapiens), Q9BTU6; actives 0.13% (n = 420,000); activity change, negative = inhibition, % at 76.9 µM; in the data active = activity change below about -50%; inconclusive = mostly about -30% to -49%;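 also: -100% = wells without enzyme as full effect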
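In this quantitative HTS, ADP production by PI4K2A was quantified luminescently after 1 h at ambient temperature; 100 microM adenosine served as plate-quality control.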
PI5P4Ka inh: qHTS for Inhibitors of phosphatidylinositol 5-phosphate 4-kinase (PI5P4K); max response, %; Phosphatidylinositol 5-phosphate 4-kinase type-2 alpha (Homo sapiens), P48426; PI5P4Kalpha enzyme, ADP-Glo luminescence, 60 min; stronger effect = lower value; actives 1.2% (n = 330,000); AID 652105, 2013; active = max response of -50% or lower; inconclusive = between -30% and -50%; inactive = -30% or higher; also: value at the top dose of about 77 µM
Target sequence (P48426 whole entry, looked up): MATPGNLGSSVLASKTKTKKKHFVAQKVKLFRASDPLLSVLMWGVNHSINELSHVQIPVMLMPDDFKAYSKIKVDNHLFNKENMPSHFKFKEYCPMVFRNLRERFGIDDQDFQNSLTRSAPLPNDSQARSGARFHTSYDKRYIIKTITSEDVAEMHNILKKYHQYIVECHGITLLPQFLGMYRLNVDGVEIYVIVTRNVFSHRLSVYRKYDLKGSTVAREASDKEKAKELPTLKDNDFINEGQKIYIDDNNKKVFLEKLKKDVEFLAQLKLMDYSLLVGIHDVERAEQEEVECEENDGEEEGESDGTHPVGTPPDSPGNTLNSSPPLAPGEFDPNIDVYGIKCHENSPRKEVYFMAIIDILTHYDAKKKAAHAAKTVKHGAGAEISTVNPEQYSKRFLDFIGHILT
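Enzyme plus substrate dispensed, test compounds pinned in, then ATP (5 microM final) added. After 60 min at RT, ADP-Glo reagent 1 for 45 min and reagent 2 for 30 min preceded luminescence imaging.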
pAkt inh: HTS Assay for Inhibitors of Akt Phophorylation: Primary Screen | actives 0.32% (n = 360,000) | Neuro2A IGF-stimulated pAkt S473 HTRF, 20 min; stronger effect = lower value | activity change, % for hits at 50 µM; in the data active = activity change below about -80%; inconclusive = mostly about -51% to -80%
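Neuro2A cells (4,500/well, DMEM with 0.5% FBS) were treated with compound at a single 50 µM final concentration, stimulated with 6 nM IGF for 20 min at 37 °C, and lysed. Phospho-Akt Ser473 was read by HTRF as 665/615 ratio ×10^4.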
* = called active by the depositor; i = inactive; ? = inconclusive; nt = no result given; + = active, no number. An excerpt weighted towards active compounds, which were near 1.8% of everything screened. Rule as the data show it, unless noted: active = activity change below about -65%; inconclusive = mostly about -30% to -63%; inactive = weaker than that. Unless noted, % is scaled to controls: 0 for no effect and ±100 for the full control effect.

SMILES | CtBP-E1A inh | Six1-Eya2 blk | PI4K2A inh | PI5P4Ka inh | pAkt inh
COc1ccc(CCNC(=O)COc2ncnc3cc([N+](=O)[O-])ccc23)cc1 | -17 | -4 | -3 | 1 | i
C=CCN1c2ccccc2[C@]23C[C@@H](C(=O)OC)N(C(=O)c4ccc(Br)cc4)C2=NC(C(=O)OC)=C(C(=O)OC)[C@H]13 | -18 | -16 | 1 | -3 | i
COc1cccc2[nH]c3c(N4CCc5ccccc5C4)ncnc3c12 | -6 | -2 | 0 | -2 | i
O=C(NC1CC1)c1cc(-c2ccco2)nc2ccccc12 | -2 | ? | ? | -101* | i
Cc1ccc(C(=O)O)cc1-c1ccc(/C=C2/NC(=O)N(c3ccccc3)C2=O)o1 | -20 | -74* | -5 | ? | i
O=C1C=CC2=C3c4cc(O)c(O)cc4CC3(O)COC2=C1O (stereo unspecified) | ? | ? | ? | -90* | i
COc1ccc(C(=O)n2nc(C#N)c(C#N)c2N)cc1 | nt | 0 | 4 | -12 | i
COc1ccc(C(=O)Nc2nc3ccc(OC)cc3s2)cc1 | -72* | ? | 9 | -2 | i
O=C1NN(c2ccccc2)C(=O)/C1=C\c1cccn1-c1ccc(Cl)c([N+](=O)[O-])c1 | -1 | -2 | -12 | -63* | i
CCOC1=C2[C@H](c3ccccc3Cl)N(S(=O)(=O)c3ccc(C)cc3)C[C@H]2C(C#N)(C#N)C(C#N)(C#N)C1 | 5 | 2 | -4 | -62* | i
COc1cc(OC)cc(-n2nnnc2SCC(=O)NC2CCCC2)c1 | 1 | 4 | -7 | 9 | -115%*
COc1ccc(C(=O)Nc2nc3ccc(S(C)(=O)=O)cc3s2)cc1 | -2 | -1 | -7 | -22 | -85%*
Cc1c(N2C(=O)c3ccc4c5c(ccc(c35)C2=O)CC4)c(=O)n(-c2ccccc2)n1C | -11 | -8 | -27 | -64* | i
CC(C)C(=O)Nc1ccc(-c2nc3ccccc3c(=O)o2)cc1 | ? | -76* | 1 | 1 | i
CC(=O)Nc1ccc(C(=O)Nc2cccc(S(=O)(=O)N(C)c3ccccc3)c2)cc1 | -17 | -2 | 2 | -1 | i
O=c1[nH]c(/C=C/c2cccnc2)c([N+](=O)[O-])c(=O)[nH]1 | nt | -1 | ? | -65* | i
O=c1c2ccccc2sn1-c1ccc(Cl)cc1 | -2 | -7 | -9 | -100* | i
COc1cc2c(cc1OC)-c1cc(NC3CC3)nc(=O)n1CC2 | ? | ? | 10 | 0 | i
O=[N+]([O-])c1ccc(CCn2ccnc2)cc1 | nt | 0 | 4 | -5 | i
COc1cc(C2c3c(-c4ccccc4O)n[nH]c3C(=O)N2Cc2ccncc2)ccc1O (stereo unspecified) | nt | nt | -14 | nt | nt
C/C(N)=C(/C#N)C(=O)COC(=O)c1cccc(O)c1 | 4 | -3 | 1 | -6 | i
Nc1cc(N)cc(-c2nc3ccccc3[nH]2)c1 | ? | ? | 1 | -64* | i
C/C(=N\NC(=O)COc1ccccc1[N+](=O)[O-])c1cccc(NC(=O)c2ccncc2)c1 | -22 | ? | 4 | -8 | i
O=C(/C=C/c1ccco1)NC(=S)Nc1cccc(-c2nc3ccccc3o2)c1 | -13 | -26 | ? | -64* | i
CC(C)(C)OC(=O)N1CCC(CC2CC(c3ccncc3)=NO2)(C(=O)O)CC1 (stereo unspecified) | 5 | 2 | -2 | -1 | i
SMILES | CtBP-E1A inh | Six1-Eya2 blk | PI4K2A inh | PI5P4Ka inh | pAkt inh
COc1ccc(/C=C/C(=O)c2ccc(O)cc2)cc1CN1CCOCC1 | -86* | ? | -4 | -16 | i
Nc1c(Br)cc2c([nH]c(=O)c3ccccc32)c1Br | 6 | ? | -6 | -66* | i
COc1ccc(-c2nc(N)ncc2-c2ccccc2)c(O)c1 | -11 | -25 | -5 | -13 | i
Cc1ccc2nc(/C(C#N)=C/c3ccccc3C(=O)O)[nH]c2c1 | 0 | 1 | -6 | -4 | i
Cc1c(CC(=O)N2CCN(C(=O)C3COc4ccccc4O3)CC2)c(=O)oc2cc(O)c(Cl)cc12 (stereo unspecified) | 3 | -10 | 2 | -51* | i
NC1=NC2CS(=O)(=O)CC2S1 (stereo unspecified) | 1 | 7 | -1 | -9 | i
CCC1NC(=S)N(C2CCCCC2)C1=O (stereo unspecified) | 6 | 4 | 2 | nt | i
CCOC(=O)c1ccccc1NC(=O)CSc1ncc2c(n1)-c1ccccc1N(CC)S2(=O)=O | nt | nt | -1 | nt | nt
Cc1ccc(C(=O)Sc2cccccc2=O)cc1 | -89* | -77* | -12 | -27 | i
COc1cc(/C=C2\SC(=O)N(c3cccc(Cl)c3)C2=O)cc([N+](=O)[O-])c1O | -22 | ? | -2 | -81* | i
COC(=O)C(C(=O)OC)=C(/C=C/N(C)C)N(C)C | 1 | 11 | 4 | -3 | -104%*
O=CNc1cc(-c2ccc(C(=O)NC3CC3)cc2)cn2c(-c3ccccc3)cnc12 | -21 | ? | 2 | -24 | i
S=c1[nH]nc(-c2ccncc2)n1/N=C/C=C/c1ccco1 | -1 | -11 | -4 | ? | i
CCCc1[nH]nc2c1C(Cc1ccccc1)C(C#N)=C(N)O2 (stereo unspecified) | -6 | -2 | -3 | -6 | -106%*
CCOc1ccc2[nH]c3nc(SCC(=O)NCC4CCCO4)nnc3c2c1 (stereo unspecified) | -86* | -90* | -5 | -12 | i
O=C(CSc1nnc2c(n1)[nH]c1ccccc12)Nc1ccc(S(=O)(=O)Nc2ncccn2)cc1 | nt | -76* | -12 | 0 | i
COc1ccc(/C=N/N2C(=O)CSC2=S)cc1Br | nt | -17 | -5 | -78* | i
Cc1cc(NC(=O)CSCC(=O)OCC(=O)c2cccc(Br)c2)no1 | -6 | -6 | -5 | -62* | i
Cc1c(C(=O)N2CCCCC2)sc(NC(=O)C(C)C)c1C#N | 10 | 1 | 1 | nt | i
Cc1ccsc1/C=N/n1c(-c2ccccn2)n[nH]c1=S | ? | -78* | -11 | -2 | i
Cc1cccc(/C=C(\C#N)c2nc3ccccc3c(=O)[nH]2)c1 | nt | nt | 0 | nt | nt
CCN(CC)CCN(C(=O)c1ccc2ccccc2c1)c1nc2cc3c(cc2s1)OCO3 | -21 | -29 | 3 | -3 | i
Cc1cc(NC(=O)CSc2nnc(-c3ccco3)o2)no1 | -90* | -74* | -2 | 5 | i
CCOc1cc(/C=N/Nc2nncc(-c3ccccc3)n2)ccc1O | -25 | -20 | 2 | -11 | i
[Cl][In]([Cl])[Cl] | nt | nt | + | nt | nt
CCOc1ccc(-n2c(SCC(=O)Nc3cc(OC)c([N+](=O)[O-])cc3C)nc3ccccc32)cc1 | 0 | -9 | -2 | -1 | i
COC(=O)c1ccc(CN2CCc3ccc(NC(=O)c4ccncc4)cc3C2)cc1 | 0 | 1 | -7 | 5 | i
O=C(CSc1nc2ccccc2c(=O)[nH]1)c1cccs1 | 0 | -9 | 4 | -6 | i
